# Pf growth 48h: inhibits P. falciparum growth in the first generation, 48 h. P. falciparum luciferase growth in erythrocytes, 48 h. Potency, µM (series often up to 28.7 µM), for inactives: at the highest dose activity change, negative = inhibition, hits mostly inhibitors. hit rate 5.9% among 310,000; note: potency is the fitted concentration of half-maximal effect; % is set by controls: 0 for no effect and ±100 for the full control effect
#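 In quantitative HTS format, infected erythrocytes bearing luciferase-reporter parasites were treated for a single generation at 37 C. Luminescence after adding detection reagent served as the growth measure.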
# CHX counter: affects cycloheximide protein synthesis inhibition readout, counter-screen; cell reporter, cycloheximide protein synthesis inhibition counterscreen; max response, %; hit rate 12% among 300,000; in the data active = max response mostly above about 13%, no sharp cut-off; inactive = mostly below about 14%; note: read at 38.3 µM for the half of the compounds with a filed dose; 0% is about no effect
# Pf growth 96h: P. falciparum growth inhibition at 96 hours; P. falciparum luciferase reporter growth, 96 h; Potency, µM (series often up to 28.7 µM), without a hit: top-dose activity change, negative = inhibition, usual class: inhibitors; hit rate 6.9% among 320,000; note: potency is the fitted concentration of half-maximal effect; % is set by controls: 0 for no effect and ±100 for the full control effect
#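 Compounds incubated with erythrocytes infected by luciferase-expressing P. falciparum (2% hematocrit, 0.05% parasitemia final) for 96 hours, 37 C in 5% CO2. Growth inhibition scored as decreased luciferase luminescence.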
# Shiga inhibitor: Shiga toxin inhibition; hit rate 9.2% among 290,000; inhibition, % at 38.7 µM; AID 2315; Vero cells, Shiga toxin protein synthesis inhibition reporter; in the data active = inhibition mostly above about 28%, no sharp cut-off; inactive = mostly below about 43%; note: 0% is about no effect
# * hit, by the source's call; ? = inconclusive; · = no result shown; + = active, no number; [ ] = another dose, or the depositor's remark. This is a sample that favours compounds with a hit; in the whole collection about 21% have one here. Unless noted, calls come from the whole dose curve; as a rule, active = well fitted inhibition curve with a large enough effect; inconclusive = small, poorly fitted or top-dose-only effect, or another doubt; inactive = no such curve, though single readings can be large or run the other way.
SMILES,Pf growth 48h,CHX counter,Pf growth 96h,Shiga inhibitor
CC(C)[C@H](NC(=O)N1CC(=O)Nc2ccccc21)C(=O)N[C@@H](C(=O)O)c1ccccc1,6%,-2,28%,-2
O=C(NCCc1ccc(F)cc1)c1cc2ccccc2oc1=O,11%,8,-9%,-14
c1ccc(OCCSc2nc3ccccc3o2)cc1,60%,22*,?,99*
NS(=O)(=O)c1ccc(NC(=O)CSc2nc3ccccc3nc2N2CCOCC2)cc1,-9%,-2,40%,-4
O=C(c1ccco1)N1CCCC(c2nc(-c3ccc(S(=O)(=O)NCc4ccccc4)cc3)no2)C1 (stereo not given),?,10,44%,+
Cc1ccc(OCC(=O)NCCCNC(=O)c2ccc(C)nc2)cc1,-9%,1,1%,-13
Cc1ccc(CNC(=O)CSc2ncc(C(=O)Nc3ccccc3)c(=O)n2C)cc1,3%,·,4%,·
COc1ccc(NCc2nnc(SCC(=O)c3ccc(OC)cc3)n2C)cc1,?,34*,40%,28
CCN(C(=O)CN1C(=O)S/C(=C\C=C\c2ccccc2)C1=O)C1CCS(=O)(=O)C1 (stereo not given),7.4µM*,-2,4.1µM*,-5
Cc1ccc(N=CC2=C(O)CC(C)(C)CC2=O)nc1,·,-1,?,12
CCC12CN3CC(CC)(CN(C1)C3c1ccc([N+](=O)[O-])o1)C2=O (stereo not given),17%,-1,-5%,16
COc1ccc(-n2c(-c3ccccc3)nnc2-c2ccc(Cl)cc2)cc1,13%,29,-24%,-6
O=C(O)c1cccc(Cn2c(Cl)c(/C=N/NC(=O)c3cc4ccccc4cc3O)sc2=O)c1,?,5,?,4
CCOc1ccc(C(=O)NCCc2ccc3c(c2)OCCO3)cc1,4%,9,50%,21
Cc1ccc(NC(=O)c2cccc(-n3cnnn3)c2)cc1Cl,9.3µM*,·,?,·
Cc1ccc(NC(=O)c2cc(S(=O)(=O)N3CCOCC3)c(Br)s2)cc1,-17%,5,?,4
CSc1ccc(NC(=O)NCc2ccccc2)cc1,40%,44*,118%,91*
CC1CN(CCCCOc2ccc(F)cc2)CC(C)O1 (stereo not given),0%,-7,-3%,11
Cc1cc(C=C2C(=O)N(C)C(=S)N(C)C2=O)c(C)n1C1CCCC1,·,1,?,27
O=C(Nc1ccc(F)cc1F)c1ccc2nc(N3CCOCC3)sc2c1,80%,18*,12µM*,49*
O=C(Nc1cccc(-c2nc3ccccc3[nH]2)c1)c1ccco1,?,17,15µM*,42*
CCOc1ccc2nc(NC(=O)C3CCCN(S(=O)(=O)c4c(C)noc4C)C3)sc2c1 (stereo not given),?,25*,13µM*,28*
Cc1nc2ccccc2cc1C(=O)NCc1ccco1,1%,-3,4%,0
CCCCNC(=S)N1CCn2cccc2C1c1ccccc1 (stereo not given),4.7µM*,0,?,3
CCOc1ccc(NCc2cccn2-c2nnc(N3CCC(C(=O)NCCCN4C(C)CCCC4C)CC3)s2)cc1 (stereo not given),?,9,-22%,17
SMILES,Pf growth 48h,CHX counter,Pf growth 96h,Shiga inhibitor
CCSc1nnc(NC(=O)c2cc(C)nc3ccccc23)s1,-7%,-4,0%,-15
COc1ccc(OC)c(S(=O)(=O)N2CCN(c3ccccn3)CC2)c1,-3%,-6,-24%,12
CC(C)NC(=O)NC(=O)CSc1nnc(COc2ccccc2Cl)o1,4%,20,0%,10
[O-]/[N+](=C\c1ccncc1)c1ccc(Br)cc1,257%,17*,-11%,39
O=c1[nH]c2cc3c(cc2cc1C(c1nnnn1C1CCCC1)N1CCCc2ccccc21)OCCO3 (stereo not given),-25%,-5,4%,-11
Cc1ccc(S(=O)(=O)NNC(=O)c2ccncc2)cc1[N+](=O)[O-],-5%,-1,1.9µM*,-4
COC(=O)c1[nH]c(=O)c2ccccc2c1OCc1ccccc1,11%,-5,21%,-10
Cc1ccc(C(=O)CSc2nnc(COc3cccc4cccnc34)o2)cc1,?,22,3.3µM*,1
Cc1ccc(C(=O)N/C(=C\c2ccco2)C(=O)NCCN2CCOCC2)cc1,25%,-5,32%,2
CCOC(=O)c1c(NC(=O)CN(C)C)sc(C(=O)N(CC)CC)c1C,?,-3,?,-12
CC(C)NC(=O)NC(=O)COc1ccc(Br)cc1Br,273%,130*,212%,75*
Cc1occc1C(=O)Nc1ccc2c(c1)OCO2,171%,37*,·,78*
CC(=O)Nc1ccc(S(=O)(=O)NCC(=O)OC(C)c2ccccc2Cl)cc1 (stereo not given),-16%,-4,-12%,16
COc1ccc(OC)c(NC(=O)N2CCCc3ccccc32)c1,24%,25*,-24%,30
COc1ccc(Nc2cc(C)nc3ncnn23)cc1Cl,?,0,?,-7
O=C(Cn1nnc2ccccc21)OCC(=O)c1ccccc1,-7%,-3,4.1µM*,13
COC(=O)c1ccccc1-c1ccc(/C=N/NC(N)=O)o1,21%,0,30%,9
COc1cc(OC)cc(-c2cc3nc(C)c(CCC(=O)NC(C)CCc4ccco4)c(C)n3n2)c1 (stereo not given),9.3µM*,-1,10%,8
COC(=O)C1=C(N)N(c2ccccc2F)C2=C(C(=O)CC(C)(C)C2)C1c1ccc(OC)c(OC)c1 (stereo not given),0%,-5,?,-15
C#CCOCCOCCOCCNc1nc(N2CCN(C(=O)[C@H]([C@@H](C)CC)n3cc(CCCCN)nn3)CC2)nc(N2CCN(C(=O)[C@H](C)n3cc(CCC(=O)O)nn3)CC2)n1,11%,0,?,5
COc1ccc(C(=O)NNC(=O)c2cc3cc(OC)ccc3oc2=O)cc1,42%,2,49%,5
CCN1C(=O)C2C(c3cccc(F)c3)NC(CC)(C(=O)OC)C2C1=O (stereo not given),-1%,0,81%,-20
Brc1ccc(-c2nc3ccccc3s2)s1,191%,48*,324%,96*
CN(CC(=O)Nc1ccc2c(c1)OCCO2)S(=O)(=O)c1cccc2cccnc12,·,11,-1%,7
COc1ccc(OCCNC(=O)c2ccccc2OCC(=O)Nc2ccc(NC(C)=O)cc2)cc1,-2%,24*,-20%,18
SMILES,Pf growth 48h,CHX counter,Pf growth 96h,Shiga inhibitor
Cc1cc(OCC(=O)Nc2ccc3c(c2)OCCO3)cc(C)c1Cl,31%,-3,·,33
Cc1ccc(C(=O)C(C)OC(=O)CN2C(=O)NC3(CCCC3)C2=O)cc1 (stereo not given),36%,·,62%,·
Cc1ccc[n+](CC(=O)c2cc3ccccc3oc2=O)c1,-11%,25*,0%,30
CCN(CC)S(=O)(=O)c1ccc(N2CCCC2)c(NC(=O)C2=NN(c3ccccc3)C(=O)CC2)c1,10µM*,·,15µM*,·
CCOC(=O)CSc1nnc2n1C(C)(C)Cc1ccccc1-2,-13%,1,?,-10
COc1cc(C(=O)N/C(=C\c2cn(S(=O)(=O)N(C)C)c3ccccc23)C(=O)NCCCO)cc(OC)c1OC,?,7,8.3µM*,-21
O=C1C=C(Nc2ccccc2)CC(c2ccccc2)C1 (stereo not given),-14%,3,1.9µM*,22
Cc1cc(-c2nnc(CCC(=O)N(C)CCc3ccccc3)o2)no1,25%,19*,9%,74*

# Screening results as filed in PubChem BioAssay.
